# Screening results: PubChem BioAssay, Sanford-Burnham Center for Chemical Genomics
# NALP3 yeast inh: NALP3 inhibition in yeast; inhibition, % at 10 µM; Yeast reconstituted NLRP3/ASC/caspase-1, beta-gal luminescence, 24 h; hit rate 0.39% among 330,000;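 active means inhibition of 50% or more; inactive means inhibition below 50%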;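 further: plate controls were induced DMSO wells for no effect and uninduced yeast grown without galactose for full effect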
# tim23-1 inh: inhibits growth of tim23-1 mutant yeast | S. cerevisiae tim23-1 growth, BacTiter-Glo luminescence, 24 h | AID 463212 | inhibition, % at 20 µM | hit rate 1.3% among 330,000;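 active means growth inhibition of the mutant yeast at or above 50%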;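 further: temperature-sensitive mutant grown at 25 °C; plate controls were DMSO-treated mutant yeast for no effect and medium wells lacking yeast for full effect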
# TIM10 inh: inhibits growth of TIM10 yeast strain. S. cerevisiae TIM10 strain growth, BacTiter-Glo luminescence, 24 h. inhibition, % at 10 µM. hit rate 1.4% among 330,000;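 active means inhibition of 40% or more at the single tested concentration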;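 further: wild-type TIM10 isogenic control strain grown at permissive 25 °C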
# tim10-1 inh: inhibits growth of tim10-1 mutant yeast; hit rate 2.2% among 330,000; S. cerevisiae tim10-1 ts strain growth, BacTiter-Glo, 24 h; inhibition, % at 20 µM;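 active means inhibition of at least 40%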;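 further: mutant grown at 25 °C; 0% = DMSO wells with yeast and 100% = wells holding no yeast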
# NALP1 inh: NALP1 inhibition | S. cerevisiae NALP1/ASC/caspase-1 growth, X-gal OD620, 72 h | hit rate 0.61% among 280,000 | inhibition, % at 10 µM; in the data active means inhibition mostly above about 24%, no sharp cut-off; inactive means mostly below about 32%
# tim23-1 confirm: confirmation of tim23-1 mutant yeast growth inhibitors | inhibition, % at 20 µM | S. cerevisiae tim23-1 growth, BacTiter-Glo luminescence, 24 h | shares compounds with tim23-1 inh | hit rate 83% among 4,400;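 active means inhibition above about 39% in either of two replicate wells at 20 µM, limit read from the data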;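 further: temperature-sensitive tim23-1 mutant grown at 25 °C; 0% = DMSO wells with yeast and 100% = medium wells without yeast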
# * marks the source's active call; other numbers are inactive results; / = not tested or not shown; ! = not confirmed by another sample. This is a sample that favours compounds with a hit; in the whole collection about 4.1% have one here.
SMILES,NALP3 yeast inh,tim23-1 inh,TIM10 inh,tim10-1 inh,NALP1 inh,tim23-1 confirm
FC(F)(F)c1cccc(Sc2cc(C(F)(F)F)nc(-c3ccccn3)n2)c1,21.9,51.1*,24.5,28.1,17.6,42.7*
O=C(CNC(=O)c1ccccc1Cl)NCCc1cccs1,16.9,12.2,-8.7,6.6,/,/
COc1ccccc1Nc1ccc([N+](=O)[O-])cc1N,30.7,55.3*,27.1,35.6,26.0,40.6*
COCCNc1ncnc2c1cnn2Cc1ccc(Cl)cc1,0.6,15.8,10.7,9.8,-2.9,/
O=C(Nc1cccc(Br)c1)C1CCCC1,40.6,64.5*,32.9,8.4,/,62.5*
CCOc1ccc(CN2CCN(Cc3cccn3-c3nccs3)CC2CCO)cc1 (stereo unspecified),-4.3,2.2,6.0,17.1,6.6,/
CC1=CC(=O)c2ccccc2C1=O,-13.5,51.3*!,6.5,18.0,2.3,63.3*
CCN(CC)C(=O)COc1ccc(C=O)cc1OC,-0.5,5.0,2.9,18.0,34.0,/
Cc1cc(C(=O)N/N=C/c2c(C)nn(-c3ccccc3)c2C)n[nH]1,15.6,1.2,-9.5,-3.8,14.1,/
CCC(=O)N1CCc2cc(Br)cc(S(=O)(=O)CCC(=O)N(CC)CC)c21,2.0,2.3,6.0,5.3,3.8,/
CCCCc1nnc(SCC(=O)NC2CCCCC2)n1C,15.9,-6.0,7.1,6.4,10.4,/
COc1ccc(N/N=C(\C#N)C(N)=O)cc1,6.5,-138.6,-146.9,-81.4,16.6,/
Cc1csc2c(N3CCN(C(=O)Nc4ccc(Cl)c(Cl)c4)CC3)ncnc12,30.9,66.6*,19.2,26.6,/,49.7*
O=C1C(NS(=O)(=O)c2cccs2)=C(N2CCOCC2)C(=O)c2ccccc21,-5.5,23.4,12.4,18.8,2.8,/
COc1ccc(-c2noc(N3CCC(C(=O)NCCCN4CCCCC4)CC3)n2)cc1,1.3,3.5,-3.0,5.8,15.5,/
Nc1n[nH]c(C2CC2)c1N=Nc1ccc(Cl)cc1,21.4,69.5*,25.3,7.7,0.5,23.9
C#CCOCCOCCOCCNc1nc(N2CCN(C(=O)CCCCCCCCCCNC(=O)[C@H](CO)n3cc(CCCCCN)nn3)CC2)nc(N2CCN(C(=O)CCCCCCCCCCNC(=O)[C@H](CCCN=C(N)N)n3cc(C[C@@H](C)CC)nn3)CC2)n1,15.5,52.3*,20.4,33.5,/,49.1*
CN(Cc1ccccc1)C(=O)c1[nH]cnc1C(=O)NCC(=O)OCc1ccccc1,21.0,12.2,8.0,-6.7,-9.7,/
C=CCn1c(=O)c2ccccc2n2c(SCC(N)=O)nnc12,24.0,12.8,-0.1,2.1,17.2,/
O=C1C(Cc2ccccc2)Nc2ncnc(N3CCN(c4ccccc4)CC3)c2N1Cc1ccc(Br)cc1 (stereo unspecified),17.6,27.4,17.4,14.4,/,/
C=CCNc1cccc(Br)c1,11.6,-5.8,1.6,-0.8,/,/
Cc1ccc(/C=C/C(=O)Nc2sc(C)c(C)c2C(=O)OC(C)C)o1,6.4,10.9,1.7,13.6,5.0,/
COC(=O)c1ccc(N2CCN(C)CC2)c(NC(=O)c2cccs2)c1,0.3,5.3,-9.5,9.6,-20.2,/
Cc1cc(C)c(NC(=S)NC(CO)(CO)CO)c(C)c1,11.2,2.1,8.5,-20.9,/,/
Cc1ccc(-c2ccc(/C=N/n3cnnc3)o2)cc1Cl,25.9,-12.7,12.8,36.0,9.6,/
SMILES,NALP3 yeast inh,tim23-1 inh,TIM10 inh,tim10-1 inh,NALP1 inh,tim23-1 confirm
COc1cccc(NC(=O)c2ccco2)c1,27.7,33.9,18.0,6.1,-1.1,/
COc1ccc(S(=O)(=O)Nc2cc3c4c(c2)CCN4C(=O)CC3)cc1,6.2,0.2,24.3,13.8,/,/
CC1CCCCN1C(=O)Nc1cccc(Cl)c1 (stereo unspecified),4.4,51.4*,17.3,16.4,2.3,48.0*
CC(C)CCN(C(=S)Nc1cccc(C(F)(F)F)c1)C(C)c1ccccn1 (stereo unspecified),14.7,54.1*,37.0,33.4,/,54.1*
CN1CCC(=O)N([C@H](CN=[N+]=[N-])Cc2ccccc2)CC1,17.1,-5.1,-6.0,-11.3,23.9,/
CCOc1ccc(Nc2nc(N)nc(CSC(=S)N3CCN(c4ccccc4)CC3)n2)cc1,10.0,26.1,8.0,7.0,/,/
CCOC(=O)c1csc(NC(=O)CSc2nnnn2-c2ccc(OC)cc2)n1,-0.2,15.9,7.8,7.9,-7.3,/
COc1ccc2oc(=O)c(/C(C)=N/NC(=O)c3ccncc3)cc2c1,/,/,/,/,-1.1,/
O=C(NOC(=O)c1ccccc1)c1ccccc1,1.6,64.4*,11.2,27.6,4.5,33.8
Nc1ncnc2c1ncn2[C@@H]1O[C@H](CO)C[C@H]1O,21.1,60.5*,-6.0,25.7,/,65.3*
O=C(O)CCCNCc1ccccc1F,/,/,/,/,-2.0,/
O=C(NC(=S)Nc1ccccc1N1CCCC1)c1ccco1,-48.8,41.0,34.9,35.5,1.6,/
O=S(=O)(Nc1cccc(-c2nc3cccnc3s2)c1)c1ccc2c(c1)OCCO2,3.1,58.5*,28.6,38.5,34.1,52.5*
Cc1cccc(OCC(=O)N(Cc2ccco2)c2c(N)n(Cc3ccccc3)c(=O)[nH]c2=O)c1,5.4,51.2*,7.6,-2.2,/,22.8
CCCn1c(-c2cccs2)nc2nc3ccccc3nc21,3.7,53.7*,27.8,39.1,-16.2,39.8*
CC(=O)c1cccc(NC(=S)NC(=O)c2ccccc2Cl)c1,12.1,-1.6,12.9,9.7,34.6,/
c1ccc2cc(OCc3nc4ccccc4[nH]3)ccc2c1,44.0,51.6*,26.9,22.0,3.3,29.9
Cc1ccc2nc(NC(=O)c3ccc(-c4nc5ccccc5s4)s3)sc2c1,5.9,8.1,5.7,6.6,33.0,/
CCC(C)C(=O)Nc1nc2ccc(OC)cc2s1 (stereo unspecified),31.8,52.1*,27.0,31.6,17.2,51.0*
O=C(Nc1cn(-c2ccccc2)nc1-c1cccs1)c1ccco1,1.0,58.2*,5.2,33.7,1.2,47.0*
O=C(O)c1ccccc1C(=O)c1ccc2c(c1)N(Cc1ccc(Cl)c(Cl)c1)C(=O)CO2,9.9,11.1,14.4,31.2,7.0,/
Oc1c(N=NC(=S)Nc2ccccc2F)c2ccccc2n1Cc1ccccc1,13.9,17.2,16.8,24.0,1.1,/
Cc1ccc(C2=Nc3ccccc3N=C(C(Cl)Cl)C2)cc1,19.4,51.7*,33.9,-2.9,7.2,49.4*
COc1cccc2c1C(=O)C=C(C)C2=O,13.0,50.0*,30.0,27.4,96.1*,46.8*
N#C/C(=C\c1cccc2ccccc12)c1nn(-c2ccccc2)c(N)c1C#N,-6.0,16.3,20.0,11.1,/,/
CN(c1ccc(O)cc1)S(=O)(=O)c1ccc2ccccc2c1,44.7,51.3*,2.5,-12.7,18.1,45.0*
